# Shn3 3UTR inh – reduces Shn3 3'UTR luciferase signal in osteoblasts | Clone20 osteoblast Shn3 3'UTR firefly luciferase, 24 h | inhibition, % at 12.5 µM | hit rate 0.52% among 360,000 | AID 588674;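 active = mean inhibition of at least 75% with every replicate also reaching 75%; inconclusive = mean inhibition at least 75% but some replicate below; inactive = mean inhibition below 75%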;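 note: 0% = median of neutral control wells and 100% = pilot-screen positive control compound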
# TRPM1 prom inh – MITF TRPM1 promoter inhibition in SK-MEL-5 cells; inhibition, % at 12.5 µM; AID 488899; hit rate 0.83% among 330,000; SK-MEL-5 TRPM1 promoter luciferase, 24 h;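 active = mean inhibition across replicates of 60% or more, whatever share of single replicates reaches that level; inconclusive = some that reach 60%, reason not given; inactive = mean inhibition across replicates below 60%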
# EBV LMP1 NFkB – reduces LMP1-driven NF-kappaB luciferase signal; inhibition, % at 12.5 µM; hit rate 0.69% among 350,000; LMP1-induced NF-kappaB luciferase reporter cells, luminescence; in the data active = inhibition above about 41%; inconclusive = no clear call, values can overlap the other calls;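 note: 0% = neutral control wells and 100% = reference inhibitor control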
# CF NFkB block – blocks PAF-induced NF-kB reporter in cystic fibrosis cells. KKLEB NF-kB-GFP reporter, GFP fluorescence overnight. inhibition, % at 5 µM. hit rate 0.86% among 360,000. AID 588850;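 active = at least 50% inhibition at 5 µM, scaled per plate between neutral and stimulator controls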;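 note: PAF is a Pseudomonas aeruginosa culture filtrate used as stimulus; plate controls were PAF-stimulated DMSO wells for no effect and unstimulated DMSO wells for full effect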
# Peg3 prom inh – Peg3 promoter activity inhibition; HeLa PEG-Prom luciferase reporter, luminescence, overnight; inhibition, % at 20 µM; hit rate 1.7% among 360,000; AID 588405;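 active = inhibition of at least 50% at 20 µM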
# KKLEB tox – CF airway cell cytotoxicity counter-screen; hit rate 0.36% among 360,000; KKLEB CF airway cells viability, ATPlite luminescence, overnight; stronger effect = lower value; cells stimulated with P. aeruginosa culture filtrate; activity change (cytotoxicity), % at 5 µM;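 active = corrected activity change at or below -50% at 5 µM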
# Active calls of the source: *; u = inconclusive; x = not tested or not shown; ! = repeats disagree. Compounds with a hit are over-represented: about 2.9% of the library has one in this group of screens.
SMILES,Shn3 3UTR inh,TRPM1 prom inh,EBV LMP1 NFkB,CF NFkB block,Peg3 prom inh,KKLEB tox
COC(=O)C1=C(C)N(Cc2ccccc2)C(=NCc2ccccc2)N[C@H]1c1cccc(C(F)(F)F)c1,17,89*,7,28,99*,-38
CCCCCCCCCC[n+]1cccc2c3ccccc3ccc21,84,101*,30,49,75*,-50*
CCCCCCN(C(=O)CCl)c1ccccc1,-8,34,7,85*,27,-68*
Cc1cc(C(=O)N2CCC2(C)C(=O)NCC(C)(C)C)nn1C (stereo not drawn),0,x,x,-9,1,7
CCCCNC1=CC(=O)C(=O)c2ccccc21,16,94*,3,4,13,0
CC1=C(c2ccccc2)C=NNCC1=O,10,-3,-2,-15,4,3
Cc1ccc(C2C3=C(CC(C)(C)CC3=O)N=C3c4ccccc4C(=O)C32)cc1 (stereo not drawn),12,1,6,24,32,-3
CC(Nc1nc(-c2ccccc2)nc2ccccc12)c1ccccc1 (stereo not drawn),4,-2,-113,12,11,-9
CC1(C)CC[C@]2(C(=O)n3ccnc3)CC[C@]3(C)[C@H](C(=O)C=C4[C@@]5(C)C=C(C#N)C(=O)C(C)(C)[C@@H]5CC[C@]43C)[C@@H]2C1,94*,94*,90*,85*,106*,-70*
Clc1ccccc1-c1nnc2sc(CCc3ccccc3)nn12,-4,7,-6,5,1,10
O=C(C1CCN(S(=O)(=O)N2CCCCC2)CC1)N1CCCCC1,-12,-1,56*,4,-5,6
CCC(CO)Oc1cc(NCc2ccccc2)c2ncn(C(C)C)c2c1 (stereo not drawn),11,13,10,8,15,-4
COc1ccc(/C=N/NC(=O)c2nc(-c3ccccc3)n(-c3ccccc3)n2)c(O)c1,91*,57,19,-23,31,10
O=C(C=Cc1ccco1)c1ccc2ccccc2c1,95*,-56,-12,-35,-256,-10
N#CCCN(C(=O)CCl)c1cccc(Cl)c1,-15,37,45*,25,54*,-10
CC1(C)CCC(=NNC(N)=S)CC1,-12,-7,-9,-13,-7,7
Cc1c2ccccc2c(C)c2c1ccc1ccccc12,-53,-71,-10,0,69*,14
Cc1ccccc1Cn1cc(NC(=O)c2cc3nc(-c4ccco4)cc(C(F)(F)F)n3n2)cn1,12,-11,-1,-3,-3,0
COc1ccccc1CNC(=O)CCCc1cn(C)c2ccccc12,8,1,-3,4,3,-5
CCOC(=O)C1C(C(=O)OCC)C(C)(C)C1N(C)C (stereo not drawn),-32,x,5,18,6,1
CCOc1ccc(N(CC(=O)Nc2ccccc2OCC)S(=O)(=O)c2c(C)noc2C)cc1,-9,65*,9,44,8,-29
CN(c1ccccc1)S(=O)(=O)c1cccc(C(=O)Nc2nccs2)c1,18,5,-1,6,-1,27
CN(Cc1cnn(-c2ccccc2)c1)C(=O)c1cccc(S(=O)(=O)Nc2ccccc2F)c1,-10,x,-11,-18,5,16
CCCC(=O)N1CCC1(C)C(=O)NS(=O)(=O)c1cccs1 (stereo not drawn),48,x,x,-13,0,-7
COc1ccccc1-n1c(-c2ccccc2)n[nH]c1=S,48,6,46*,12,4,-3
SMILES,Shn3 3UTR inh,TRPM1 prom inh,EBV LMP1 NFkB,CF NFkB block,Peg3 prom inh,KKLEB tox
Cc1ccccc1NC(=O)c1ccc([N+](=O)[O-])o1,14,6,-27,30,13,-10
O=C(Nc1ccc(Cl)c(Cl)c1)Nc1ccc(N2CCCC2)c(S(=O)(=O)Nc2ccccc2Cl)c1,98*,73*,39,62*,58*,-54*
COc1ccc(CC(=O)NNC(=O)c2cc(C)[nH]n2)cc1,-15,-3,-2,-17,62*,6
O=C(Nc1nnc(SCc2ccc(F)cc2)s1)c1ccccn1,77,1,45*,-27,65*,5
CC(C)(C)OC(=O)NCCCC[C@@H](C(=O)NCCCCCCCCCCC(=O)N1CCN(C(=O)OC(C)(C)C)CC1)n1cc(CCCC(=O)O)nn1,-3,4,-2,0,0,-2
CN(C)CCCNC(=O)c1cccc(-c2cnc3cccnn23)c1,-11,x,x,-4,9,-9
COc1ccc([C@H]2CN(c3ccc(OC)cc3)C(=O)[C@@H]2CC(=O)Nc2ccc(Br)cc2)cc1,-4,x,-3,-19,-8,-2
NC(=S)NN=Cc1nccc2c(C(F)(F)F)cccc12,81,x,62*,70*,19,-38
O=S(=O)(c1cnc(Cl)c(Cl)c1)N1CCc2ccccc21,9,15,-2,-30,42,3
CN(C)CCCNC(=S)NCC(c1ccc(Cl)cc1Cl)c1c[nH]c2ccccc12 (stereo not drawn),5,46,-41,18,103*,-2
COc1ccc(NC(=O)CSc2nc(-c3ccc(C)cc3)cc(C(F)(F)F)c2C#N)cc1,-20,3,-23,-4,10,-25
Cc1ccc(NC(=O)CCC(=O)c2cccs2)nc1,-16,-17,-19,-17,-110,14
CCC1(C2C=COC=C2)NC(=O)NC1=O (stereo not drawn),7,x,x,-2,7,-23
NC(N)=Nc1nc(-c2ccccc2)c2cc(F)ccc2n1,56,3,0,-108,88*,16
COc1cc(Nc2ccccn2)cc(C(=O)Nc2cccc(C(F)(F)F)c2)c1,35,14,-2,2,81*!,-8
CNc1ncnc2c1ncn2[C@H]1CN(CCOC)C[C@@H](CO)O1,-11,x,x,-8,9,7
CC1C(c2ccc3c(c2)OCO3)c2cc3c(cc2OC1N1CCOCC1)OCO3 (stereo not drawn),-26,-9,-5,-10,19,9
